# In the library only some 1.1% were active in any assay of this set; here they are far more common.
# SARS 3CLpro inh: SARS-CoV 3CLpro protease inhibition. P0C6X7. recombinant SARS-CoV 3CLpro, quenched FRET peptide cleavage. inhibition, % at 6 µM. 0.14% of 290,000 active; in the data active = inhibition above about 12%
# PfHsp40 rescue: rescue of PfHsp40-mediated yeast toxicity. AID 504582. S. cerevisiae expressing PfHsp40, growth rescue, ATP luminescence. growth rescue, % at 12.5 µM. 0.68% of 340,000 active; in the data active = growth rescue above about 28%, passing the limit was not always enough; inconclusive = no clear call, values can overlap the other calls;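 also: yeast W303a lacking pdr1 and pdr3 grown in galactose medium; growth measured after three days at 30 °C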
# Y pestis TopoI: blocks Yersinia pestis topoisomerase I activity; Y. pestis Topo-I cleavage product accumulation, plate reader; activity, % at 10 µM; 0.064% of 360,000 active; in the data active = activity above about 50%, passing the limit was not always enough; inconclusive = no clear call, values can overlap the other calls
# BJeLR viability: BJeLR cell viability loss | 0.17% of 300,000 active | BJeLR (HRASV12) viability, CellTiter-Glo ATP luminescence, 48 h | inhibition, % (concentration not given with the values) | AID 1554; in the data active = inhibition above about 50%; inconclusive = no clear call, values can overlap the other calls
# MazF activator: increases E. coli MazEF RNase cleavage of RNA; FAM/BHQ RNA-DNA oligo cleavage fluorescence, 5 h; P0AE70; AID 504720; 0.32% of 350,000 active; activation, % at 20 µM; in the data active = activation above about 50%
# Target sequence (P0AE70 whole entry, looked up): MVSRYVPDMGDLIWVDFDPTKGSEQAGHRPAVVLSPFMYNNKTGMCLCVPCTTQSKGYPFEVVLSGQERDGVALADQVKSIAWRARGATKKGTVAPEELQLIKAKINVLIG
# Mtb BioA inh: blocks M. tuberculosis BioA enzyme activity | purified M. tuberculosis BioA enzyme, plate reader | 0.096% of 360,000 active | inhibition, % at 9.99 µM; in the data active = inhibition above about 40%; inconclusive = no clear call, values can overlap the other calls
# * marks the source's active call; other numbers are inactive results; i = inactive; ? = inconclusive; . = no result shown; + = active, no number.
SMILES,SARS 3CLpro inh,PfHsp40 rescue,Y pestis TopoI,BJeLR viability,MazF activator,Mtb BioA inh
O=[N+]([O-])c1ccc2[nH]c(O)c(N=NC(=S)Nc3cccnc3)c2c1,-2,41*,-5,4,15,.
CCN1CCN(C(=S)c2ccc(OCC(=O)Nc3ccc(OC)cc3)cc2)CC1,0,-1,6,5,58*,-1
Cc1ccc(S(=O)(=O)Nc2ccc3c(c2)C(=O)N([C@H](C)CO)C[C@H](C)[C@H](CN(C)C(=O)Nc2ccccc2)OCCCC[C@H](C)O3)cc1,.,.,.,.,.,-3
CCOC(=O)Cn1c(=NC(=O)c2ccc([N+](=O)[O-])s2)sc2ccccc21,1,0,0,9,276*,.
O=C(C[C@@H]1CC[C@H]2[C@@H](COC[C@@H](O)CN2S(=O)(=O)c2ccc(Cl)cc2)O1)NCCN1CCCC1,.,.,.,.,.,0
CN(C)/C=c1\sc2c(C#N)cc(C(=O)c3ccc(Br)cc3)n2c1=O,3,-1,0,6,+,-2
COc1ccccc1Nc1nc2cc(C)ccc2cc1C#N,4,-1,6,-6,5,.
O=C(CCN1C(=O)/C(=C\c2cccs2)SC1=S)NC1=NCCS1,2,0,-4,3,10,-1
C[C@@H]1CCCCO[C@@H](CN(C)C(=O)Cc2ccccc2)[C@H](C)CN([C@H](C)CO)C(=O)c2cc(NS(=O)(=O)c3ccccc3)ccc2O1,.,.,.,.,.,-1
Cc1cccc2cc(C#N)c(SCC(=O)N3CC(=O)Nc4ccccc43)nc12,1,0,4,54*,38,0
Cc1ccc(C(=O)N2CCN3C(=O)c4ccccc4C23c2ccccc2)cc1 (stereo not drawn),1,-1,-2,-9,4,.
COc1ccccc1S(=O)(=O)N(C)C[C@@H]1Oc2cc(C#CCC(C)C)ccc2S(=O)(=O)N([C@@H](C)CO)C[C@H]1C,.,.,.,.,.,4
O=[N+]([O-])c1ccc(N2CCCCCC2)c2nonc12,-7,0,-2,-5,i,-47
O=C(N[C@H]1CC[C@@H](CCn2cc(Cc3ccccc3)nn2)O[C@@H]1CO)c1ccccn1,.,.,.,.,.,1
O=C(Nc1ccc(F)cc1)N[C@@H]1C=C[C@H](CC(=O)N2CCOCC2)O[C@H]1CO,.,.,.,.,.,-1
CN(C)c1ccc(C=c2c3ccccc3n3c2c2c([n+]3C)CCCC2)cc1,.,300*,-40,.,-13,.
Cc1nc2c(C)cccc2c(SC(=N)N)c1CC=C(Cl)Cl,1,0,12,-2,-9,.
COc1cc2c(cc1OC)C(=O)N1[C@H]3c4ccccc4OC[C@@H]3[C@H](c3ccccc3)[C@]1(C)C(=O)N2,.,63*,18,.,-6,15
Nc1cccc(C(=O)OCC(=O)NC2CCCc3ccccc32)c1 (stereo not drawn),7,-2,2,1,10,.
C=C1C(=O)O[C@@H]2C[C@@H](C)[C@H]3C=CC(=O)[C@]3(O)C[C@@H]12,.,0,12,66*,3,-2
O=C1/C(=C/c2ccco2)SC(=S)N1CC1CCCO1 (stereo not drawn),-6,1,-3,8,10,-2
COc1cc2c(cc1OC)C1=NC(=O)CN1C(SCc1ccc(C)cc1)=N2,-3,0,82*,9,16,.
Brc1nc(-c2ccccc2)nc(-c2ccccc2)c1Br,.,.,-4,51*,-11,0
N=c1c2c(-c3ccccc3)c(-c3ccccc3)n(Cc3ccco3)c2ncn1Cc1ccco1,7,3,7,15,17,21
O=c1c2ccccc2c(-c2ccc(O)cc2)nn1-c1cccc(C(F)(F)F)c1,6,240*,-2,0,7,-2
SMILES,SARS 3CLpro inh,PfHsp40 rescue,Y pestis TopoI,BJeLR viability,MazF activator,Mtb BioA inh
Cc1ccc(C(=O)OCc2nnc(-c3ccc(Br)cc3)o2)cc1,3,27*,40,2,-6,0
COCC#Cc1cnc2c(c1)C(=O)N([C@H](C)CO)C[C@H](C)[C@@H](CN(C)Cc1ccccc1F)O2,.,.,.,.,.,0
Cc1ccc(NC(=O)c2ccc(Cl)c(NC(=O)c3cccs3)c2)cc1,-3,35*,-1,13,12,0
C/C(=N\N=C(/N)SC1CC(=O)N(c2ccccc2)C1=O)c1cccs1 (stereo not drawn),3,2,5,6,2,2
C[C@@H]1CN([C@@H](C)CO)C(=O)c2cc(-c3cccnc3)cnc2O[C@@H]1CN(C)C(=O)Cc1cccnc1,.,.,.,.,.,8
CCOc1ccc(N2C(=O)S/C(=C\c3cccn3C)C2=O)cc1,1,-2,3,-4,28,.
O=C(NCC(c1ccco1)N1CCCCC1)C(c1ccccc1)c1ccccc1 (stereo not drawn),3,-1,21,9,-5,0
CCCCCCOc1ccc(/C(C)=N/NC2=NCCN2)cc1[N+](=O)[O-],3,1,-22,2,-6,.
O=C(CN1c2ccccc2Sc2ccccc21)NNC(=S)Nc1ccc(Cl)cc1,-1,75*,-23,5,-11,-1
COCCNC(=O)C[C@@H]1CC[C@@H]2[C@@H](COc3ccc(NC(=O)COC)cc3C(=O)N2C)O1,.,.,.,.,.,0
O=C(NCCCNc1ccc(C(F)(F)F)cc1[N+](=O)[O-])c1ccc(Cl)cc1,3,471*,-9,1,12,0
O=c1c2ccccc2c(-c2cccc(C(F)(F)F)c2)nn1-c1ccccc1,-3,0,-3,4,-3,-1
COc1ccc(-c2ccc3n2Cc2cnnn2-c2ccccc2-3)cc1,.,137*,31,.,0,0
CCCC1COC(Cn2cncn2)(c2ccc(C)cc2)O1 (stereo not drawn),1,132*,3,4,-6,1
COc1ccc(-c2cn[nH]c2-c2ccc(OCc3ccc([N+](=O)[O-])cc3)cc2O)cc1OC,8,0,-20,3,27,0
COc1ccc(CNS(=O)(=O)CCNCc2ccccc2OC)cc1,.,-1,12,.,7,-1
COc1ccccc1CNC(=O)C[C@@H]1CC[C@H]2[C@@H](COC[C@@H](O)CN2Cc2cccc(-c3ccncc3)c2)O1,.,.,.,.,.,-2
Cc1nn(-c2nc3ccccc3[nH]2)c(=O)c2ccccc12,0,-6,-16,90*,9,.
CCCCOc1ccc(Br)cc1/C(C)=N/NC1=NCCN1,-5,1,5,52*,14,.
C/C(=N\Nc1ccc(C(=O)O)cc1)c1ccc2c(c1)Nc1ccccc1S2,1,207*,-5,0,-7,7
COc1cc([C@H]2c3[nH]c4ccccc4c3C[C@H]3C(=O)N4[C@@H](c5cc(OC)c(OC)c(OC)c5)c5[nH]c6ccccc6c5C[C@H]4C(=O)N23)cc(OC)c1OC,-1,0,37,83*,-4,-1
C[C@@]12C(=O)Nc3ccc(Cl)cc3C(=O)N1[C@H]1c3ccccc3OC[C@@H]1[C@@H]2c1ccccc1,.,118*,21,.,-10,0
COc1ccc(CN(Cc2cccn2C)C(=O)c2cc3cc(OC)ccc3[nH]2)cc1,1,0,51*,-3,-4,0
CN(CC(=O)Nc1ccccc1Br)c1ncnc2sccc12,2,2,6,3,57*,13
O=[N+]([O-])c1ccc(/C=N/n2cnc3ccccc32)s1,11,0,-13,5,189*,-3
